FMDV antiviral: blocks foot and mouth disease virus; Potency, µM (series often up to 57.9 µM), for the others: top-dose activity change, negative = inhibition, usual class: inhibitors; FMDV antiviral cell-based qHTS; hit rate 1.2% among 410,000; calls by dose curve; tested in HEK293T cells; note: read-out not given here; potency is the fitted concentration of half-maximal effect; % is set by controls: 0 for no effect and ±100 for the full control effect; nearly all actives have a fitted effect of over 45% in size
Shiga toxin inh: blocks Shiga toxin action in Vero cells | AID 2315 | hit rate 9.2% among 290,000 | inhibition, % at 38.7 µM | Vero cells, Shiga toxin protein synthesis inhibition reporter; in the data active = inhibition mostly above about 28%, no sharp cut-off; inactive = mostly below about 43%; note: 0% is about no effect
LASV entry inh: blocks Lassa virus binding to or entry into cells. Lassa virus pseudotype entry inhibition, cell reporter. Potency, µM (doses to about 37.9 µM), for the others: at the top dose activity change, negative = inhibition, actives largely listed as inhibitors. hit rate 1.2% among 300,000; calls by dose curve; tested in HEK293 cells; note: potency is the fitted concentration of half-maximal effect; % is set by controls: 0 for no effect and ±100 for the full control effect; nearly all actives have a fitted effect of over 50% in size
MARV entry inh: Marburg virus entry inhibition | Marburg virus pseudotyped entry inhibition, cell reporter | Potency, µM (highest dose often 37.8 µM), for the others: top-dose activity change, negative = inhibition, usual class: inhibitors | hit rate 1.8% among 300,000; calls by dose curve; tested in HEK293 cells; note: potency is the fitted concentration of half-maximal effect; % is set by controls: 0 for no effect and ±100 for the full control effect
HCV inh: HCV inhibition; Huh7.5.1 HCVcc-Cre infection, luciferase reporter, 44 h; Potency, µM (highest dose often 41.8 µM), inactives show at the top dose activity change, negative = inhibition, actives largely listed as inhibitors; hit rate 3.4% among 340,000; AID 651820; active = well fitted inhibition curve with a large enough effect; inconclusive = small, poorly fitted or top-dose-only effect, or another doubt; inactive = no such curve, though single readings can be large or run the other way; note: potency is the fitted concentration of half-maximal effect; % is set by controls: 0 for no effect and ±100 for the full control effect
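Infectious HCVcc-Cre (~0.5 moi) was added to cells just after compound, with cells seeded 4 h earlier at 1,000 per well. Luciferase activity after 44 h culture reported infection; substrate was incubated 15 min at room temperature before reading.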
CHX counter: counter-screen hit for Shiga toxin inhibitors, cycloheximide. max response, %. cell reporter, cycloheximide protein synthesis inhibition counterscreen. hit rate 12% among 300,000; in the data active = max response mostly above about 13%, no sharp cut-off; inactive = mostly below about 14%; note: read at 38.3 µM for the half of the compounds with a filed dose; 0% is about no effect
An asterisk follows results filed as active; u = inconclusive; x = no result shown; + = active, no number; [ ] = dose if it differs, or a comment. The list is not random: actives were taken first. Their share in the collection is about 13%.

SMILES | FMDV antiviral | Shiga toxin inh | LASV entry inh | MARV entry inh | HCV inh | CHX counter
c1ccc(-c2ccc(-c3[nH]ncc3CN3CCC(N4CCSCC4)CC3)cc2)cc1 | 18% | 48* | 7% | -11% | -12% | 7.3*
Cc1cccc(N2CCN(C(=O)c3cccc(-n4c(C)nc5cccnc54)c3)CC2)c1C | u | x | -13%[46.1 µM] | x | x | x
Cc1ccc2oc3ccccc3c(=O)c2c1 | 52% | x | x | x | -24% | x
COc1ccc(NC(=O)NCc2ccco2)cc1OC | 0% | 20 | x | x | 14% | -2
CC(=O)Nc1ccc(N/C(N)=N/c2nc(C)cc(C)n2)cc1 | -24% | 55 | 9% | -19%[46.1 µM] | -7% | 1
N#Cc1ccc2sn(-c3ccccc3)c(=O)c2c1 | 66% | x | x | x | x | x
CC(=O)Nc1ccc(Nc2ncnc3ccccc23)cc1 | x | 26 | x | x | x | 14*
O=C(COC(=O)c1ccc(Br)cc1)NCCC1=CCCCC1 | 5% | 31 | 0% | -10%[46.1 µM] | 3% | -3
CN(Cc1ccc(Cl)c(Cl)c1)C(c1cc2ccccc2o1)c1nnnn1C(C)(C)C (stereo unspecified) | 22µM* | x | x | x | x | x
O=C(CCCCn1c(=O)[nH]c2ccccc2c1=O)N1CCN(c2cccc(C(F)(F)F)c2)CC1 | -28% | 22 | 16µM* | 9.2µM* | 11µM* | -4
CC1=NN(C(N)=S)C(=O)C1N=Nc1c(C)cc(C)cc1C (stereo unspecified) | 31% | -13 | -13% | 22%[46.1 µM] | 21% | 3
COc1ccc(C2C(C(=O)c3ccco3)=C(O)C(=O)N2CCN2CCOCC2)c(OC)c1 (stereo unspecified) | 2% | -2 | -25% | 3%[46.1 µM] | 10% | 0
O=C(OCc1ccccc1F)c1ccc2c(c1)-c1ccccc1C2=O | 64% | 3 | 2.1µM* | 14% | 9% | 6
CCCOC(=O)c1ccc(NC(=O)C2CCCO2)cc1 (stereo unspecified) | 63% | 66* | 9% | 13% | -15% | 39*
COc1ccc(C(=O)Nc2cccc(-c3csc(C)n3)c2)cc1S(=O)(=O)N1CCCC1 | -24% | x | x | x | u | x
O=C(O)c1ccc(NC(=S)Nc2ccccc2)cc1 | 8% | -14 | 9% | u | 8% | 16*
O=C(NNC(=O)c1ccccc1C(=O)O)c1ccc(O)cc1 | 2% | 96 | 12%[46.1 µM] | 1% | 13µM* | 23*
CNC(=O)c1ccsc1NC(=O)c1ccccc1 | 26% | 16* | x | x | u | 25*
O=c1[nH]nc(-c2ccc(F)cc2)cc1-c1ccccc1 | -15% | -9 | u | -10%[46.1 µM] | -3% | -2
N#C/C(=C(/O)CCl)c1nc2ccccc2[nH]1 | 35µM* | -3 | u | u | u | 7
C/C(=N/NC(=O)c1ccncc1)c1ccc(NC(=O)c2ccc(Cl)cc2Cl)cc1 | 5% | 43 | 1%[46.1 µM] | u | -2% | 63*
COc1ccccc1OCC(=O)Nc1ccc2c(c1)OCCO2 | 24% | 78* | u | 26%[46.1 µM] | -5% | 30*
COc1ccccc1N1CCN(/N=C/c2ccc([N+](=O)[O-])cc2)CC1 | 25% | 13 | x | x | 11µM* | 21*
Cc1ccc(/C=C2/C(=O)c3ccc(C(=O)O)cc3C2=O)o1 | 45% | -9 | u | u | 29% | -1
CCCCc1nc2cc(C(=O)N3CCNC(=O)C3CC(=O)OC)ccc2o1 (stereo unspecified) | 1% | 8 | 3% | 13% | x | 15*
SMILES | FMDV antiviral | Shiga toxin inh | LASV entry inh | MARV entry inh | HCV inh | CHX counter
CCOc1cc(/C=C\[N+](=O)[O-])ccc1OCC(=O)N1CCOCC1 | 8.9µM* | -7 | -8% | -10%[46.1 µM] | u | -2
CCN(C(=O)c1cccs1)c1nnc(-c2ccncc2)s1 | 11% | + | -8% | -19%[46.1 µM] | 0% | 16*
CCN(CC)C(=O)c1ncn2c1c(=O)[nH]c1ccccc12 | -9% | x | x | x | x | x
COc1ccc(Oc2ccc(/C=N/NC(=O)c3cccnc3)cc2[N+](=O)[O-])cc1 | 0% | -6 | x | -29%[46.1 µM] | u | -2
CCc1ccc(-c2cc(C(F)(F)F)n3nc(C(=O)Nc4c(C)nn(Cc5ccccc5Cl)c4C)cc3n2)s1 | 11% | 4 | 24%[14.3 µM] | -21% | 2% | -4
COc1ccc(OCC(=O)Nc2ccc(NC(=O)c3ccco3)cc2)cc1 | 20% | 78* | -2% | u | -1% | 24*
C=CCn1c(C)cc(/C([O-])=C(/C(=S)Nc2ccc(OC(F)F)cc2)[n+]2ccc(N(C)C)cc2)c1C | 0% | 22 | 12% | 7%[46.1 µM] | u | 12
CC1=CC(=O)OC1Cc1ccncc1 (stereo unspecified) | -4% | -14 | -4% | -21%[46.1 µM] | -6% | -2
O=c1c2ccccc2oc2ccc(-c3ccc4cc[nH]c4c3)cc12 | -14% | x | x | x | 16µM* | x
CC(C)CN1CC(C)C(=O)N(c2ccccc2)C1=O (stereo unspecified) | -10% | x | 10% | 1% | -5% | x
COc1ccc(-c2ccc(C#N)c(SCC(=O)NCc3ccco3)n2)cc1OC | -4% | -6 | u | u | -13% | 3
COCCCN1C(=O)c2ccc(C(=O)NCc3ccco3)cc2C1=O | 23% | 45 | 4% | 11% | 7% | 29*
CCOC(=O)c1c(C)[nH]c(C(=O)OCC(O)=C(C#N)c2nc3ccccc3[nH]2)c1C | 9% | x | u | u | -14% | x
Cc1ccc(NC(=O)CSc2ncnc3ccccc23)cc1S(=O)(=O)N1CCCCC1 | 16µM* | 23 | u | u | u | -5
C/C(=N/NC(=O)c1ccc(Br)s1)c1cccnc1 | 26% | 36 | x | x | u | 23*
COc1ccc2[nH]cc(CCNc3ncncc3-c3ccc4c(c3)OCO4)c2c1 | 20µM* | x | x | x | x | x

Screening results deposited in PubChem BioAssay by National Center for Advancing Translational Sciences (NCATS).
